From PubChem BioAssay (EPA / NIEHS)
Several values for one entry are separate records, joined by “and”; a condition that tells them apart may be missing. Equal entries are not always repeated. A structure can be active in one record and inactive in another. Activity calls are given as the source filed them. Rule for the calls: active = hit-call score of the fitted dose curve at least 0.9, where 1 is the maximum; inactive = score below 0.9.

Columns and labels:
[1] = read-out: Macrophage colony-stimulating factor (MCSF), CSF1 (gene 1435); assay: BSK_hDFCGF_MCSF: BioMAP Diversity Plus: hDFCGF Assay for Macrophage colony-stimulating factor (MCSF) Biomarker Activity (AID 2283060); conditions: primary human foreskin fibroblasts; actives raise or lower the signal
Method in brief: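 ELISA read-out of M-CSF in human dermal foreskin fibroblast cultures, 24 h after chemical dosing; gain or loss of signal fitted bidirectionally relative to DMSO baseline.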

[2] = BSK_hDFCGF_SRB: Viability Assessment in the BioMAP Diversity Plus: hDFCGF Assay (AID 2283061); conditions: primary human foreskin fibroblasts;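 note: cells exposed to compound for 24 h before the read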
Method in brief: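 Primary human foreskin fibroblasts; 24 h post-dose; fixed 10% TCA, stained 0.1% SRB, A560 read; total protein as overt cytotoxicity measure; curves fit bidirectionally vs DMSO control.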

[3] = read-out: TIMP metallopeptidase inhibitor 1 (TIMP1), TIMP1 (gene 7076); assay: BSK_hDFCGF_TIMP1: BioMAP Diversity Plus: hDFCGF Assay for TIMP metallopeptidase inhibitor 1 (TIMP1) Biomarker Activity (AID 2283062); conditions: primary human foreskin fibroblasts; actives raise or lower the signal
Method in brief: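 ELISA readout of TIMP-1 from human dermal foreskin fibroblast cultures 24 h post-dosing. Curves were fitted in both directions against DMSO baseline, with SRB total-protein staining in parallel cultures as a cytotoxicity check.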

[4] = read-out: Monokine induced gamma interferon (MIG), CXCL9 (gene 4283); assay: BSK_hDFCGF_MIG: BioMAP Diversity Plus: hDFCGF Assay for Monokine induced gamma interferon (MIG) Biomarker Activity (AID 2283063); conditions: primary human foreskin fibroblasts; actives raise or lower the signal
Method in brief: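 Fibroblasts (human foreskin, primary) dosed, 24 h, MIG by ELISA; fit bidirectional vs DMSO.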

[5] = read-out: Matrix Metallopeptidase 1 (MMP1), MMP1 (gene 4312); assay: BSK_hDFCGF_MMP1: BioMAP Diversity Plus: hDFCGF Assay for Matrix Metallopeptidase 1 (MMP1) Biomarker Activity (AID 2283064); conditions: primary human foreskin fibroblasts; actives raise or lower the signal
Method in brief: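 Primary human foreskin fibroblasts exposed to chemicals for 24 h; MMP1 measured by ELISA. Cytotoxicity tracked by SRB staining in parallel cultures; bidirectional fit relative to DMSO.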

[6] = read-out: Vascular cell adhesion molecule 1 (VCAM1), VCAM1 (gene 7412); assay: BSK_hDFCGF_VCAM1: BioMAP Diversity Plus: hDFCGF Assay for Vascular cell adhesion molecule 1 (VCAM1) Biomarker Activity (AID 2283065); conditions: primary human foreskin fibroblasts; actives raise or lower the signal;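 for AC50: VCAM-1 protein level quantified by ELISA after 24 h chemical exposure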
Method in brief: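 ELISA read-out of VCAM-1 on human skin fibroblasts, 24 h post-dose; gain or loss of signal fitted bidirectionally against DMSO baseline.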

[7] = read-out: Intercellular Adhesion Molecule 1 (ICAM1), ICAM1 (gene 3383); assay: BSK_KF3CT_ICAM1: BioMAP Diversity Plus: KF3CT Assay for Intercellular Adhesion Molecule 1 (ICAM1) Biomarker Activity (AID 2283067); conditions: primary human keratinocytes with fibroblasts; actives raise or lower the signal
Method in brief: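 ELISA readout of ICAM-1; KF3CT human skin co-culture (keratinocytes + foreskin fibroblasts), 24 h post-dose; gain/loss fit vs DMSO baseline.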

[8] = read-out: Interferon-gamma inducible Protein 10 (IP10), CXCL10 (gene 3627); assay: BSK_KF3CT_IP10: BioMAP Diversity Plus: KF3CT Assay for Interferon-gamma inducible Protein 10 (IP10) Biomarker Activity (AID 2283068); conditions: primary human keratinocytes with fibroblasts; actives raise or lower the signal
Method in brief: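 ELISA read-out of IP-10 after 24 h chemical dosing of human skin primary co-culture (keratinocytes, foreskin fibroblasts). Gain or loss of signal relative to DMSO, bidirectional curve fit.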

[9] = BSK_KF3CT_SRB: Viability Assessment in the BioMAP Diversity Plus: KF3CT Assay (AID 2283069); conditions: primary human keratinocytes with fibroblasts;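 note: total protein by sulforhodamine B staining as a cytotoxicity measure; read 24 h after compound addition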
Method in brief: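 Human keratinocyte and foreskin fibroblast co-culture exposed to chemical for 24 h. Total protein measured in parallel cultures by 0.1% sulforhodamine B staining after 10% TCA fixation, read at 560 nm; bidirectional fit relative to DMSO.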

[10] = read-out: Interleukin-1 alpha (IL1a), IL1A (gene 3552); assay: BSK_KF3CT_IL1a: BioMAP Diversity Plus: KF3CT Assay for Interleukin-1 alpha (IL1a) Biomarker Activity (AID 2283070); conditions: primary human keratinocytes with fibroblasts; actives raise or lower the signal
Method in brief: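 Primary human keratinocyte plus foreskin fibroblast co-culture, dosed and measured at 24 h in 96-well plates. IL-1a level quantified by ELISA; bidirectional fit relative to DMSO.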

[11] = read-out: TIMP metallopeptidase inhibitor 2 (TIMP2), TIMP2 (gene 7077); assay: BSK_KF3CT_TIMP2: BioMAP Diversity Plus: KF3CT Assay for TIMP metallopeptidase inhibitor 2 (TIMP2) Biomarker Activity (AID 2283071); conditions: primary human keratinocytes with fibroblasts; actives raise or lower the signal
Method in brief: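 Cells: human keratinocytes co-cultured with foreskin fibroblasts. Treat with chemical, 24 h. Measure TIMP-2 by ELISA; fit curves bidirectionally vs DMSO baseline.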

[12] = read-out: C-C motif chemokine 2 (Homo sapiens) (UniProt P13500); assay: BSK_KF3CT_MCP1: BioMAP Diversity Plus: KF3CT Assay for Monocyte Chemoattractant Protein 1 (MCP1/CCL2) Biomarker Activity (AID 2283073); conditions: primary human keratinocytes with fibroblasts; actives raise or lower the signal
Method in brief: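 KF3CT skin co-culture (keratinocytes/foreskin fibroblasts), 24 h post-dose; MCP-1 by ELISA; gain/loss of signal fit bidirectionally vs DMSO baseline.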

[13] = read-out: Matrix Metallopeptidase 9 (MMP9), MMP9 (gene 4318); assay: BSK_KF3CT_MMP9: BioMAP Diversity Plus: KF3CT Assay for Matrix Metallopeptidase 9 (MMP9) Biomarker Activity (AID 2283074); conditions: primary human keratinocytes with fibroblasts; actives raise or lower the signal;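 for AC50: MMP9 protein level quantified by ELISA in the co-culture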
Method in brief: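 Human keratinocyte and foreskin fibroblast co-culture exposed to chemicals for 24 h; MMP9 biomarker measured by ELISA, bidirectional fitting relative to DMSO; cytotoxicity tracked by SRB total protein staining in parallel cultures.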

[14] = read-out: urokinase plasminogen activator (uPA), PLAU (gene 5328); assay: BSK_KF3CT_uPA: BioMAP Diversity Plus: KF3CT Assay for urokinase plasminogen activator (uPA) Biomarker Activity (AID 2283075); conditions: primary human keratinocytes with fibroblasts; actives raise or lower the signal
Method in brief: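 Primary human keratinocyte/foreskin fibroblast co-culture exposed to chemical; uPA measured by ELISA at 24 h. Bidirectional fit versus DMSO, with parallel SRB total-protein staining for cytotoxicity.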

CD40, CD40 (gene 958) = assay: BSK_LPS_CD40: BioMAP Diversity Plus: LPS Assay for CD40 Biomarker Activity (AID 2283076); conditions: primary human HUVEC with PBMC; actives raise or lower the signal
Method in brief: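 ELISA readout of CD40 in HUVEC/PBMC co-culture (BSK_LPS system), 24 h post-dosing; bidirectional curve fit, DMSO baseline; parallel SRB total-protein staining for cytotoxicity.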

[15] = read-out: E-selectin (Homo sapiens) (UniProt P16581); assay: BSK_LPS_Eselectin: BioMAP Diversity Plus: LPS Assay for Eselectin Biomarker Activity (AID 2283077); conditions: primary human HUVEC with PBMC; actives raise or lower the signal
Method in brief: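 ELISA readout of E-selectin, 24 h post-dose, HUVEC + PBMC co-culture (LPS system). Gain or loss of signal vs DMSO baseline, bidirectional fit.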

[16] = read-out: Interleukin-8 (IL8), CXCL8 (gene 3576); assay: BSK_LPS_IL8: BioMAP Diversity Plus: LPS Assay for Interleukin-8 (IL8) Biomarker Activity (AID 2283078); conditions: primary human HUVEC with PBMC; actives raise or lower the signal
Method in brief: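 HUVEC + PBMC co-culture, LPS-activated; test chemicals dosed, IL-8 read by ELISA at 24 h. Bidirectional curve fit vs DMSO baseline (gain or loss of signal).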

[17] = BSK_LPS_SRB: Viability Assessment in the BioMAP Diversity Plus: LPS Assay (AID 2283079); conditions: primary human HUVEC with PBMC;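 note: total protein by sulforhodamine B absorbance as a cytotoxicity measure; measured one day after compound addition; fitted in both directions against DMSO so loss or gain of signal counts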
Method in brief: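 HUVEC + PBMC co-culture, LPS-stimulated; compound 24 h. 10% TCA fix, 0.1% SRB stain, A560. Bidirectional fit vs DMSO.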

[18] = read-out: Transforming growth factor beta 1 (TGFb1), TGFB1 (gene 7040); assay: BSK_KF3CT_TGFb1: BioMAP Diversity Plus: KF3CT Assay for Transforming growth factor beta 1 (TGFb1) Biomarker Activity (AID 2283072); conditions: primary human keratinocytes with fibroblasts; actives raise or lower the signal
Method in brief: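 Primary human skin cells (keratinocytes, foreskin fibroblasts) were co-cultured, exposed to test chemical and sampled at 24 h. TGF-b1 levels were measured by ELISA and fitted bidirectionally relative to DMSO.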

Measured: AC50

Sequence of E-selectin (Homo sapiens) (P16581 whole entry, looked up): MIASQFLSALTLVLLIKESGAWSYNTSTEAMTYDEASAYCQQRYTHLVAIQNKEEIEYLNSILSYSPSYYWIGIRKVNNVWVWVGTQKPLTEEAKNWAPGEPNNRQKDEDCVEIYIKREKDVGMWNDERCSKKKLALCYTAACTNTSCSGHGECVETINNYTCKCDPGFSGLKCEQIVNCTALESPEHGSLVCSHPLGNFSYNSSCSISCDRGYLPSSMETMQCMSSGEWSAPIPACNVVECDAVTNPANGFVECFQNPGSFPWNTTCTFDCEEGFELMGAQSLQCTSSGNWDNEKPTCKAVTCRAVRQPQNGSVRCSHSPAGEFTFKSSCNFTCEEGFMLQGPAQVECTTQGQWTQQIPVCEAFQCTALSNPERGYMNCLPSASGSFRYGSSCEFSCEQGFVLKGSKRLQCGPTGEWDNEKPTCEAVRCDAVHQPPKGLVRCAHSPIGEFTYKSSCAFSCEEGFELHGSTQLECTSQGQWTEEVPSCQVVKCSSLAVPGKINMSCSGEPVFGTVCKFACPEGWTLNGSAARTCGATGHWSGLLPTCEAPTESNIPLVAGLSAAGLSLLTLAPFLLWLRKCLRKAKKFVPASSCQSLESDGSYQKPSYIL

CO[Si](C)(CCC(F)(F)C(F)(F)C(F)(F)C(F)(F)C(F)(F)C(F)(F)F)OC
not listed: [18]
inactive: all other assays above

C[C@]12CC[C@H]3C(=CCc4cc(O)ccc43)[C@@H]1CCC2=O
inactive: all assays above

O=C1c2c(O)ccc(Nc3ccc(CCO)cc3)c2C(=O)c2c([N+](=O)[O-])ccc(O)c21
inactive: [5] | [9] | [10] | [18] | [12] | [14] | [16]
active: [1] 8.52 µM | [2] 20 µM | [3] 20 µM | [4] 29.5 µM | [6] 9.03 µM | [7] 15.2 µM | [8] 27 µM | [11] 0.54 µM | [13] 20 µM | CD40, CD40 (gene 958) 8.34 µM | [15] 20 µM | [17] 3.97 µM

C=C(C)C(=O)OCC(F)(F)C(F)(F)C(F)(F)C(F)F
not listed: [18]
inactive: all other assays above

O=C(O)C(F)(F)OC(F)(F)C(F)(F)OC(F)(F)C(F)(F)OC(F)(F)F
active: [16] 9.98 µM and 20 µM
inactive: [1] | [2] | [3] | [4] | [5] | [6] | [7] | [8] | [9] | [10] | [11] | [12] | [13] | [14] | CD40, CD40 (gene 958) | [15] | [16] | [17]

O=C(O)CCC(F)(F)C(F)(F)C(F)(F)F
not listed: [18]
inactive: all other assays above
